This is a sample that favours compounds with a hit; in the whole collection about 2.2% have one here.
rat GALR2 agon – activates the rat galanin receptor 2 | O08726 | cell-based GALR2 agonist screen | activation, % at 10 µM | 16,000 compounds, 0.5% hits | AID 833; in the data active = activation above about 15%
NOTCH ag – activates NOTCH signaling in reporter cells | NOTCH signaling luciferase reporter cells, luminescence | activation, % at 2.5 µM | 15,000 compounds, 0.4% hits; in the data active = activation above about 2.2%
S1P1 agonist – S1P1 (human) receptor agonism; P21453; S1P1 agonist cell-based reporter assay; activation, % at 4.5 µM; 16,000 compounds, 1.5% hits; in the data active = activation above about 80%
Target sequence (P21453 whole entry, looked up): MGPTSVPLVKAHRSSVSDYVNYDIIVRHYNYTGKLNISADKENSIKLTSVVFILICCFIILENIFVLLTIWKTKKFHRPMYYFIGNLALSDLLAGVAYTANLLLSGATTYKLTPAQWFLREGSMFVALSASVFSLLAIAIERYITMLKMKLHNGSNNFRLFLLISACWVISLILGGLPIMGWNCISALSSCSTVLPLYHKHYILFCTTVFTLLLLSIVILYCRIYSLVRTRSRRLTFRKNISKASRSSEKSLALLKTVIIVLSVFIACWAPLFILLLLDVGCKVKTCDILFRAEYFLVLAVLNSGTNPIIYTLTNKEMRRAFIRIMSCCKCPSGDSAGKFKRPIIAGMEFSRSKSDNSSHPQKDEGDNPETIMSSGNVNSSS
A number is an active result; n = inactive; x = no result shown.

SMILES	rat GALR2 agon	NOTCH ag	S1P1 agonist
Cc1ccc(C)c(N=Cc2cc(Cl)cc(Cl)c2O)c1	15.7	n	n
CC(=O)Nc1cc(N=Cc2cc(Cl)cc(Cl)c2O)ccc1C	n	n	n
CC(=O)SCC(C)C(=O)O (stereo unspecified)	n	n	n
CC(C)(C)c1ccc(C(=O)c2cccs2)s1	n	n	n
O=S(=O)(Nc1ccc(OC(F)F)cc1)c1ccc(F)cc1	n	n	n
COC(=O)/C(C#N)=C\c1ccccc1N1CCN(Cc2ccccc2)CC1	n	n	n
N/C(=N\OC(=O)Nc1cccc(C(F)(F)F)c1)C1CSCCS1 (stereo unspecified)	n	n	n
Cc1cc(C(=O)O/N=C(\N)c2ccc(C(C)(C)C)cc2)no1	n	n	89.8
O=C(COc1ncnc2cc(Cl)ccc12)NNC(=O)c1cccc2ccccc12	n	n	n
N#CCOc1nc(-c2ccccc2)cc(-c2ccco2)c1C#N	22.4	n	n
Cc1c(NCN2C(=O)CCC2=O)cc2c(c1[N+](=O)[O-])C(C)(C)CC2(C)C	n	n	81.0
CCOC(=O)c1sc(-c2ccccc2)nc1C	n	n	97.1
Cc1nn(C)c(Sc2ccc(C(F)(F)F)cn2)c1[N+](=O)[O-]	n	x	n
N#Cc1c(Cl)cccc1I	n	n	n
CCOC(=O)c1sc(COc2cccc(Cl)c2)nc1C	n	n	90.8
N/C(=N\OC(=O)c1c(F)cccc1F)c1cccc(-n2cccc2)c1	n	n	95.0
COC(=O)CO/N=C/c1ccc(Cl)cc1Cl	n	n	n
CC(=O)c1cc([N+](=O)[O-])ccc1Sc1ccccn1	n	n	n
Cn1c(-c2ccco2)n[nH]c1=S	n	n	n
CN(C)C(=O)/C=C/c1ccccc1	n	n	n
NC(=S)c1cccc(-n2cccc2)c1	n	n	n
O=[N+]([O-])c1ccc(S(=O)(=O)N2CCCC2)cc1	n	n	n
O=S1(=O)CCN(Cc2cc3ccccc3s2)CC1	35.6	n	n
COc1cc(NC(=S)NC(=O)c2ccccc2)cc(C(F)(F)F)c1	n	n	n
C/C(=N\N=C(/N)SCc1cc(F)cc2c1OCOC2)c1ccc(C)nc1	n	n	90.0
SMILES	rat GALR2 agon	NOTCH ag	S1P1 agonist
C#CCSc1nc(C)cc(=O)[nH]1	n	n	n
CCC(=O)Nc1cc(F)ccc1C	n	n	n
Cn1cnc([N+](=O)[O-])c1Sc1ccc(C(F)(F)F)cn1	34.6	n	n
CCOC(=O)C1CCN(C(=O)c2sc(-c3ccccc3)nc2C)CC1	n	n	n
COCCOc1ccc([N+](=O)[O-])cc1C(=O)O	n	x	n
COc1cc(C(=O)NC(=S)Nc2nc(-c3ccc(F)cc3)cs2)cc(OC)c1OC	n	n	n
Cc1nnsc1C(=O)N1CCC(C(F)(F)F)CC1	n	n	n
NC(=O)c1nnc(-c2ccc([N+](=O)[O-])cc2)o1	n	n	n
CN(C)/C=C/C=C/C(=O)c1cccs1	n	n	n
CCOC(=O)c1cnn(C)c1NS(C)(=O)=O	n	n	n
Cc1ccccc1/C(N)=N/OC(=O)c1ccc(C(C)(C)C)s1	n	n	102.6
Cc1onc(-c2ccccc2)c1CN1CCS(=O)(=O)CC1	n	n	n
N#Cc1c(Cl)c(Cl)c(Cl)c(Cl)c1C#N	n	n	110.2
CCSc1nc(N)cc(=O)[nH]1	n	n	n
O=C(Nc1cc(C(F)(F)F)cc(C(F)(F)F)c1)c1ccccc1F	n	n	n
COc1ccc(/C(N)=N/OC(=O)c2ccccc2)cc1OC1CCCC1	n	n	101.9
CCCc1c(OCCCOc2ccc3c(=O)c(-c4ccccc4)coc3c2)ccc(C(C)=O)c1O	n	n	95.4
N#Cc1ccc(OCc2ccc(Cl)cc2)cc1	n	n	n
N/C(=N\S(=O)(=O)c1cc(Cl)c(Oc2ccc([N+](=O)[O-])cc2)c(Cl)c1)c1ccccn1	n	n	n
O=C1C2C3CC4C5C3C1C5C(F)(F)C42 (stereo unspecified)	n	n	n
COc1ccc(C(N)=O)cc1OC1CCCC1	n	n	n
COCCOc1ccc(N=Cc2ccccc2O)cc1C(=O)O	n	3.1	n
COC12CCC(CC1)C(O)(C#N)C2 (stereo unspecified)	n	n	n
CS(=O)(=NC(=O)c1cnn2c(C(F)(F)F)cc(C(F)(F)F)nc12)c1ccc(Cl)cc1 (stereo unspecified)	n	n	n
CCC(=O)Nc1cccc2c(NC(=O)CC)cccc12	n	n	82.3
SMILES	rat GALR2 agon	NOTCH ag	S1P1 agonist
CN(C)/C=N/S(=O)(=O)c1cc(Cl)sc1Cl	n	n	n
Cc1cc(/C(N)=N/OC(=O)c2ccno2)no1	n	n	n
O=C(SC1=NCCc2ccccc21)c1ccc(Cl)cc1	n	x	n
Cc1c(C(=O)CC#N)sc2ccc(Cl)cc12	n	n	n
O=C(NNC(=S)Nc1cccc(C(F)(F)F)c1)c1cccnc1	n	n	n
Cn1c(CNC(=O)c2ccc(Cl)cc2)nnc1SCc1ccccc1	n	n	n
CCOC(=O)c1sc(SCc2ccc(Cl)cc2)nc1C	n	n	n
Cc1nnsc1C(=O)NCc1cc(F)cc2c1OCOC2	n	n	n
COc1ccc(-c2coc3cc(OS(=O)(=O)c4ccccc4)ccc3c2=O)cc1	n	n	n
COC(=O)c1scc(C)c1NC(=O)/C(C#N)=C/c1ccc(C#N)cc1	n	n	n
c1coc(-c2nc3ccccc3nc2-c2ccco2)c1	n	n	n
NC(=S)c1ccc([N+](=O)[O-])s1	n	n	n
Clc1ccc(NCc2cccnc2)c(Cl)c1	n	n	n
CC(=O)C1C(=O)C=C(/C=C/c2ccccc2)CC1c1ccccc1 (stereo unspecified)	n	n	99.4
COc1c(Cl)cc(Cl)cc1-c1csc(NC(=O)C(Cl)(Cl)Cl)n1	n	n	88.9
CSc1nnc(SCC(=O)N2CCC(C(F)(F)F)CC2)s1	n	2.7	n
Cc1ccc(NC(=O)O/N=C(\N)c2ccc(NS(C)(=O)=O)cc2)cc1	n	x	n
COc1ccc(C2CN=NC23C(=O)c2ccccc2OC3c2ccccc2)cc1 (stereo unspecified)	n	n	n
Cc1cc(CNC(=O)CN2C(=O)c3ccccc3C2=O)c(C(F)(F)F)o1	n	n	n
Cc1cnc(NS(=O)(=O)c2cccc3nonc23)c(Br)c1	n	n	n
O=C(NC(=O)c1cc(OCC(F)(F)F)ccc1OCC(F)(F)F)Nc1c(F)cc(F)cc1F	n	n	n
Cc1c(N=NC2=C(O)CC(C)(C)CC2=O)cc2c(c1[N+](=O)[O-])C(C)(C)CC2(C)C	n	n	n
CCOC(=O)CC1=CSC2=NCCN12	n	n	n
Cn1c(-c2ccccn2)n[nH]c1=S	n	n	87.6
O=c1c2ccccc2nc(-c2ccco2)n1Cc1ccccc1	n	n	91.5
SMILES	rat GALR2 agon	NOTCH ag	S1P1 agonist
O=S(=O)(Cc1ccc(Cl)cc1)NCc1cccnc1	27.2	n	n
CC(=O)N1CCC(C(=O)NCc2c(-c3ccccc3)noc2C)CC1	n	n	n
CCOC(=O)/C(=N\O)C1=CSC2=NNC(C)(C)N12	n	n	94.2
CNC(=O)NC(=O)CSc1nnc(-c2cccs2)n1-c1ccc(Cl)cc1	n	n	n
CCOC(=O)C1=C(C)N=C2SC(C)C(=O)N2C1c1cccs1 (stereo unspecified)	n	n	n
CCOC(=O)COc1nc(-c2cccs2)cc(-c2ccco2)c1C#N	n	n	n
Cc1c(C(=O)Cn2ccnc2)sc2ccc(Cl)cc12	n	n	104.3
O=C(CO/N=C/c1ccc(Cl)cc1Cl)NNC(=S)Nc1cc(Cl)ccc1Cl	n	n	85.8
O=C(NNC(=S)Nc1cccc(C(F)(F)F)c1)c1sc2ccccc2c1Cl	n	n	96.1

Assay outcomes from PubChem.
